Data as given in the supplement of paper PMC6555819.

Assays:
Test in all cases: PBM binding z-score (relative to random genomic background probes); higher = stronger binding; sequences stand for … in GC…GCGATTGACAGCGTAGAATGAAGG
[1] = test system: PPARg:RXRa DBDmut IVT, anti-RXR (DBD mutation: RXRa K156A/R161A, NR concentration 270 nM, RXRa partner concentration 90 nM)
Method in brief: (§1)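 Binding buffer was PBS pH 7.4 with 2% milk, 0.02% Triton X-100, 1 mM DTT, 0.2 mg/mL BSA and 0.4 mg/ml salmon testes DNA. In it, ligand-free nuclear receptor dimers were incubated 1 h on custom Agilent 4×180K protein-binding microarrays carrying double-stranded probes. Antibodies against each partner (one per run) detected binding, and z-scores were calculated against random background probes after regression normalization of scanned fluorescence.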

[2] = test system: PPARg:RXRa IVT, anti-PPARg (NR concentration 270 nM, RXRa partner concentration 90 nM)
Method in brief: as §1

[3] = test system: PPARg DBDmut:RXRa IVT, anti-PPARg (DBD mutation: PPARg1 K132A/R137A, NR concentration 270 nM, RXRa partner concentration 90 nM)
Method in brief: as §1

[4] = test system: PPARg DBDmut IVT, anti-PPARg (DBD mutation: PPARg1 K132A/R137A, NR concentration 270 nM)
Method in brief: as §1

[5] = test system: PPARg homodimer (NR concentration 180 nM)
Method in brief: as §1

[6] = test system: PXR:RXRa (NR concentration 270 nM, RXRa partner concentration 90 nM)
Method in brief: as §1

[7] = test system: PXR homodimer (NR concentration 270 nM)
Method in brief: as §1

[8] = test system: RARa:RXR (NR concentration 270 nM, RXRa partner concentration 90 nM)
Method in brief: as §1

[9] = test system: RARa homodimer (NR concentration 270 nM)
Method in brief: as §1

[10] = test system: RARb:RXRa (NR concentration 270 nM, RXRa partner concentration 90 nM)
Method in brief: as §1

Sequence	PBM binding z-score [1]	PBM binding z-score [2]	PBM binding z-score [3]	PBM binding z-score [4]	PBM binding z-score [5]	PBM binding z-score [6]	PBM binding z-score [7]	PBM binding z-score [8]	PBM binding z-score [9]	PBM binding z-score [10]
GCAGACAGGTGAAACCCAGGTAACTCAGGGTGGC	0.362	0.476	-0.384	-0.363	-0.871	-0.19	-0.863	0.261	-1.14	0.645
CCAGATAGGTGAAAGGTAACTCAGTCTGGTACGC	5.2	4.32	0.289	-0.0951	1.74	1.02	0.111	2.13	0.659	1.31
TAGCCTAGTTCATTGGGCCAGTATAGTACGCATC	1.48	1.68	-0.38	-0.291	-0.325	0.756	0.651	-0.0581	-0.777	1.17
ACAGACAGGTGAGTGAAGGTATCTCAGCTGGACG	0.178	0.541	-0.168	-1.07	-0.226	-0.609	-0.293	-0.438	-0.61	0.255
GCAGACAGGTGAAACGCAGGTAATTCAGGGTGGC	0.893	0.576	-0.406	-0.569	0.0586	-0.158	-0.351	0.462	-0.448	0.697
TTACCAAGTTGAAAGGTCGTTGATGCACGCCTTG	0.565	1.78	-0.471	0.0768	1.5	3.35	0.56	4.05	0.532	2.34
ATCCCTAGGTAACAAGTTCAGTGAAAGAGAGGAC	0.293	0.638	0.652	0.582	1.15	1.7	1.53	0.808	0.946	1.51
CCTAGCAGGCCTGGGTCACTCAAGCATTTCGCTT	0.171	0.217	-1.39	-1.28	0.279	0.53	-0.661	1.16	0.152	1.43
CTCGAAAGGTCGTGCTCAGGTGAGTAAACCAAAC	0.815	1.96	0.213	0.0254	1.55	3.34	0.175	4.18	0.14	3.98
TGAATGGGGTTATAAGATCAGGGAACGTTGCAAA	2.58	2.71	2.28	1.59	2.39	2.25	1.48	3.06	2.01	1.69
TTTTGTAGATCAACAGGAGGTTAAGAAAGATCGA	1.26	1.98	1.18	1.43	0.903	0.932	0.512	1.34	1.05	0.73
TGAATGAGGTTATAGATCAGGGAACGTGGCGTCG	1.18	1.89	1.37	0.361	1.11	0.894	0.211	1.58	0.661	1.34
TCTAGCAGACCAGAGGGTCACTCAAGAGGTACGG	0.667	-0.0326	-0.965	-2.06	0.364	1.38	-0.694	1.85	-0.734	1.81
GATACAGGGTCAGCTAGAGGCCAAAGTATGGAAA	1.15	2.73	0.457	0.0688	3.56	4.24	0.247	5.28	0.349	4.25
GATACAGGTTCAAGGCCAGAGTACGCGTATTGAT	-0.252	0.582	-0.175	-0.432	1.38	1.9	0.971	1.61	0.647	1.79
CGTCCAAGGTCATAGGAGGTCAGTGTAGACAGAT	3.65	4.6	0.558	0.275	4.52	6.7	3.78	6.16	1.57	5.32
CCTAGCCGGCCAGGGTCACTCAAGCATTTCGCTT	-0.601	0.147	-1.32	-1.69	0.756	2.84	-0.583	3.45	-0.658	2.56
GCTGCTAGGTCAACCGATGGTCAGCTAAAGCTCG	4.93	4.21	-0.16	-0.394	1.63	1.43	-0.956	2.99	-0.609	4.22
GATACAGGGTCAAGGCGAGAGTACGCGTATTGAT	2.65	3.72	2.63	0.177	3.25	3.76	0.46	4.83	1.14	4.37
AGTCAAAGTTCACTAGGTAACGTGAGATTCAGCT	2.52	4.98	1.48	1.01	2.06	3.61	1.97	2.87	0.41	4.72
GCGACTGGGGCTAAGCAGGTTACCATAAGGTTGG	0.815	0.343	-0.64	-1.34	-0.237	-0.0501	-0.222	0.266	-0.85	0.544
TCTTATAGGTAAAGGTGAAAGTCGAACGATATGA	3.92	3.7	2	1.77	1.61	1.11	0.648	1.96	1.18	2.21
TGAGTGAGGTTAAAGATCAGGGAACGTGGCGTCG	0.116	1.91	0.365	0.826	1.29	2.13	0.027	3.26	0.307	2.15
CCTTACGGGTCACTCCACGTTATAGCATCGGAGT	2.55	3.09	0.675	0.232	2.03	2.39	0.155	3.01	0.911	3.44
